Source: PubChem
Hits are enriched below; roughly 3.8% of the tested compounds scored in any of these assays.
PfM18AAP inh-1: blocks P. falciparum M18 aspartyl aminopeptidase; hit rate 1.2% among 290,000; inhibition, % at 7.35 µM; recombinant PfM18AAP, H-Glu-NHMec fluorogenic cleavage;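 active = inhibition above the campaign mean inhibition over all tested compounds plus 3 SD, cut at about 28% in these data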
PAFAH1B2 inh: inhibitors of human PAFAH1B2 | inhibition, % at 3.39 µM | AID 492953 | P68402 | recombinant PAFAH1B2, FP-rhodamine activity probe, fluorescence polarization | hit rate 1.2% among 340,000;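 active = inhibition above the mean of all tested compounds plus 3 SD, cut at about 24% in these data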
PAFAH2 inh: inhibitors of human PAFAH2 | Q99487 | recombinant PAFAH2, FP-rhodamine activity probe, fluorescence polarization | inhibition, % at 3.39 µM | hit rate 0.99% among 340,000;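 active = inhibition above the mean over all tested compounds plus 3 SD, cut at about 30% in these data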;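 note: inhibitors block probe labeling of enzyme so polarization drops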
pPAFAH inh: pPAFAH (human) enzyme inhibition | Q13093 | recombinant pPAFAH, FP-rhodamine probe fluorescence polarization | inhibition, % at 3.39 µM | hit rate 1.5% among 330,000 | AID 463082;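 active = inhibition above the mean inhibition across the screen plus 3 SD, cut at about 25% in these data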;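 note: inhibitors block binding of the rhodamine activity-based probe so polarization drops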
Pemphigus Ab inh: blocks pemphigus antibody binding to human desmoglein-3. binding (percent of control), % at 10 µM. DSG3-coupled beads, scFv-anti-DSG3-GFP binding, flow cytometry; active compounds read low. hit rate 0.48% among 310,000. P32926;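 active = binding more than 3 SD below its plate's average and above zero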;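 note: hits lower antibody fragment binding to DSG3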
Target sequence (P32926 whole entry, looked up, the tested form may be a part): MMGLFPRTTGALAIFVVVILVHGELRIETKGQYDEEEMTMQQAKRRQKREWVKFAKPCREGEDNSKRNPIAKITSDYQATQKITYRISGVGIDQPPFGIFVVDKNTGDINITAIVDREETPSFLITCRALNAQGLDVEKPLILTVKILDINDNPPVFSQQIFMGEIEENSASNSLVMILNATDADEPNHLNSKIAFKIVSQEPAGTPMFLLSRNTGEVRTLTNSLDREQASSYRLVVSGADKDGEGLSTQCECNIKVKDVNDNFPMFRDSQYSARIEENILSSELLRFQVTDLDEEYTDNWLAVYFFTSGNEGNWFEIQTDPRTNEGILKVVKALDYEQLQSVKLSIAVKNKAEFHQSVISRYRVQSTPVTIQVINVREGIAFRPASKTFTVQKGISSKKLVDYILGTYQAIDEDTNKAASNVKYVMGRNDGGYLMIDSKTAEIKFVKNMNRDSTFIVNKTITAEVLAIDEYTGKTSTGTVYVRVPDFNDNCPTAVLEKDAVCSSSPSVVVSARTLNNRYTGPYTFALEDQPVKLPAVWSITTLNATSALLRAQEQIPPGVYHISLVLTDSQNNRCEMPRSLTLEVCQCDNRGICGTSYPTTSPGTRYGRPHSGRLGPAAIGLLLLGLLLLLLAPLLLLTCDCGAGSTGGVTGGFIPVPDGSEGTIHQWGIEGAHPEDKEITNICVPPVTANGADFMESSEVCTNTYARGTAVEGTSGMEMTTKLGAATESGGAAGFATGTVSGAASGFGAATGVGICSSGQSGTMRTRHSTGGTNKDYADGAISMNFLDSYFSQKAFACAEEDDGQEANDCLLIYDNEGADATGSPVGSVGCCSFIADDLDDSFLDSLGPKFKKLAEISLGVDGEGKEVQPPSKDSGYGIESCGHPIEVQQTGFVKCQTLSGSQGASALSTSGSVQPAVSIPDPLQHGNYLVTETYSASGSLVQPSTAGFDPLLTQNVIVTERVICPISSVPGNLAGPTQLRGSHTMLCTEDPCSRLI
PAFAH1B3 FP inh: blocks human PAF acetylhydrolase 1B catalytic subunit 3 | inhibition, % at 3.39 µM | hit rate 0.28% among 340,000 | recombinant PAFAH1B3, FP-rhodamine probe, fluorescence polarization;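 active = inhibition above the screen-wide average of all tested compounds plus 3 SD, cut at about 25% in these data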
PfM18AAP inh-2: PfM18AAP inhibition, confirmation | recombinant PfM18AAP, H-Glu-NHMec fluorogenic cleavage | inhibition, % at 7.35 µM | AID 2170 | hit rate 28% among 2,400 | shares compounds with PfM18AAP inh-1;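 active = mean inhibition over replicate wells above the hit cutoff set for the earlier primary screen, cut at about 29% in these data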
CTSL1 confirm: counter-screen for PFM18AAP inhibitors: confirmation of human cathepsin L inhibitors. shares compounds with PfM18AAP inh-1. purified cathepsin L1, Z-Leu-Arg-MCA fluorescence. inhibition, % at 5.96 µM. 2,400 tested, under 10 active. AID 2178;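 active = average inhibition across replicates above the hit cutoff set in the earlier primary screen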
Numbers stand for hits; – = inactive; ? = inconclusive; · = not tested or not shown.

SMILES	PfM18AAP inh-1	PAFAH1B2 inh	PAFAH2 inh	pPAFAH inh	Pemphigus Ab inh	PAFAH1B3 FP inh	PfM18AAP inh-2	CTSL1 confirm
COc1ccc([C@@H]2CC=C(C(=O)O)[C@H](c3cccc(Cl)c3)N2S(=O)(=O)c2ccc(C)cc2)cc1OC	·	–	–	–	–	–	·	·
COCc1cc(=O)[nH]c(=S)[nH]1	–	–	–	–	–	–	·	·
COc1cc(/C=N\Nc2nncn2N)ccc1OC(C)=O	53	–	–	–	–	–	–	–
Cc1ccc(C(=O)Nc2ccsc2C(=O)O)cc1	–	–	–	–	–	–	·	·
COc1ccc(/C(C)=N/Nc2nc3ccccc3nc2C)cc1OC	38.6	–	–	–	–	–	–	–
N#Cc1cccc(-c2cn(S(=O)(=O)c3ccc(Cl)cc3)nc2N)c1	–	–	–	–	–	–	·	·
C[C@@H]1CN([C@@H](C)CO)C(=O)CCCn2nncc2CO[C@H]1CN(C)C(=O)OCc1ccccc1	·	·	·	·	–	·	·	·
Cc1ccc(-c2nnc(N3CCN(C(=O)CSc4ncn[nH]4)CC3)c3ccccc23)cc1	41.6	–	–	–	–	–	–	–
CC(C)=CC(=O)OCc1cc([N+](=O)[O-])cc2c1OCOC2	–	–	–	–	–	–	·	·
O=C(C1CCCCC1)N1C[C@@H](O)[C@H](n2cc(-c3ccc(F)cc3)nn2)C[C@@H]1c1ccc(Cl)cc1	·	·	·	·	–	·	·	·
O=c1cc(CO)[nH]nc1CO	·	·	·	·	–	·	·	·
CN(C)S(=O)(=O)c1cccc(-n2sc3ccccc3c2=O)c1	43	–	–	–	29	–	43	–
COc1ccc2sc(C)[n+](C)c2c1	43	–	–	–	–	–	–	–
CC(C)N(CCCNC(=O)Cn1c(=O)c2cccn2c2ccc(F)cc21)Cc1ccccc1	–	–	–	–	–	–	·	·
Cc1ccc(CN2CCN(Cc3cnc(C)[nH]3)CC2CCO)cc1 (centres undefined)	–	–	–	–	–	–	·	·
N#Cc1c(N)oc(-c2ccc3c(c2)OCO3)c1-c1ccc2c(c1)OCO2	48	–	–	–	–	–	–	–
COc1cccc2cc(C(=O)N(Cc3ccccc3)CC3CCCO3)c(=O)oc12 (centres undefined)	34.8	–	–	–	–	–	–	–
COc1ccc(C(=O)NCC(=O)N/N=C/c2ccco2)cc1OC	43.6	–	–	–	–	–	–	–
CCCNC(=O)c1ccc2c(=O)c(O)c(-c3ccc(F)cc3)[nH]c2c1	·	–	–	–	–	–	·	·
CC(C)Oc1ccc(S(=O)(=O)N2CCOCC2)cc1NC(=O)CSc1nnc(C2CC2)n1C	·	·	·	·	–	·	·	·
CC(=O)NC1=NC(=O)/C(=C/c2cc(C)n(-c3cccc(C(=O)O)c3)c2C)S1	33	·	·	·	·	·	–	–
CC(=O)OCC1=C(C(=O)O)N2C(=O)[C@@H](NC(=O)Cc3ccccc3)[C@H]2SC1	·	–	–	·	–	–	·	·
O=S(=O)(Nc1ccc2c(c1)nc1n2CCN(Cc2ccccc2)C1)c1ccccc1	59.7	–	–	25.5	·	–	–	–
Cc1ccc(S(=O)(=O)NNC(=S)NC(=O)c2ccc([N+](=O)[O-])cc2)cc1	48	–	–	–	–	–	–	–
CN1C(=O)C2(CCCCC2)C1c1ccccc1 (centres undefined)	·	–	–	–	–	–	·	·
SMILES	PfM18AAP inh-1	PAFAH1B2 inh	PAFAH2 inh	pPAFAH inh	Pemphigus Ab inh	PAFAH1B3 FP inh	PfM18AAP inh-2	CTSL1 confirm
CCC(C)(C)NC(=O)C(c1cccc(OC)c1OC)N(C(=O)CCC(=O)Nc1cc(C)on1)C(C)C (centres undefined)	–	–	–	–	–	–	·	·
CC(=O)Nc1ccc(S(=O)(=O)NNc2ccc([N+](=O)[O-])cc2)cc1	46	–	–	–	–	–	–	–
CCN(CC)C(=S)SCC(=O)Nc1nc(=O)c2ccccc2s1	32.1	–	–	–	–	–	–	–
Cc1c(C(=O)O)cccc1-c1ccc(/C=N/n2cnnc2)o1	34.9	–	–	–	–	–	–	–
C=CCOc1ccc(/C=C/C(=O)OCC(=O)N(C)CC(=O)Nc2ccccc2Cl)cc1	·	–	–	–	–	–	·	·
CCN(CC)CCNC(=O)CN1C(=O)CSc2ccc(S(=O)(=O)N3CCOCC3)cc21	·	·	·	·	–	·	·	·
O=c1c2cn[nH]c2[nH]c(=S)n1-c1ccccc1Cl	37.3	–	–	–	–	–	–	–
Cc1cc(=O)n2c(nc3ccccc32)s1	·	·	·	·	–	·	·	·
O=C(c1ccco1)N1CCN(C(=O)N2CCCCC2)CC1	89.6	–	–	–	–	–	–	–
Fc1ccccc1NC(=S)Nn1cnnc1	75	–	–	–	·	–	54	–
Oc1ccc(N2CCN(c3nnnn3-c3ccccc3)CC2)cc1	32	–	–	–	–	–	–	–
N#Cc1ccc(COC(=O)c2cnc(Cl)c(Cl)c2)cc1	–	–	–	–	–	–	·	·
O=C(Nn1cnnc1)c1ccc(Cl)c(Cl)c1	51.7	–	–	–	–	–	50.2	–
COc1cc(C(C)=O)ccc1Oc1ncccn1	–	–	–	–	–	–	·	·
CCOc1ccc(CC(=O)C2C(=O)CCCC2=O)cc1OCC	33.0	–	–	–	–	–	–	–
CS(=O)(=O)c1ccc(Oc2ccc(-c3nnco3)cc2)c([N+](=O)[O-])c1	–	–	–	–	·	–	·	·
CCCc1cc(=O)oc2cc(OCC(=O)NCCc3c[nH]c4ccccc34)ccc12	–	–	–	–	–	–	·	·
O=c1c2cn[nH]c2[nH]c(=S)n1-c1ccccc1F	57.4	–	–	–	–	–	–	–
COc1cc(C2C3=C(CC(C)(C)CC3=O)N(C)C3=C2C(=O)CC(C)(C)C3)ccc1O	33.7	–	–	·	–	–	–	–
COC(=O)c1cc(OC)c(OC)cc1NC(=S)N1CCN(c2ccccn2)CC1	–	–	–	–	–	–	·	·
CCOC(=O)C1=C(C)NC(SCC(=O)OC)=C(C#N)C1c1ccc(C(=O)OC)cc1 (centres undefined)	36	–	–	–	–	–	–	–
COCCCNC(=S)NNC(=S)Nc1ccc(F)cc1F	32	–	–	–	·	–	–	–
COc1ccc(CC(=O)NCC(=O)N=Nc2c(O)[nH]c3ccccc23)cc1	–	–	–	–	–	–	·	·
CC(C)n1c(SCC(=O)N2CCN(C)CC2)nc2c1c(=O)n(C)c(=O)n2C	–	–	–	–	–	–	·	·
CNS(=O)(=O)c1cc(NC(=O)CCNC(=O)c2ccco2)ccc1C	–	–	–	–	·	–	·	·
SMILES	PfM18AAP inh-1	PAFAH1B2 inh	PAFAH2 inh	pPAFAH inh	Pemphigus Ab inh	PAFAH1B3 FP inh	PfM18AAP inh-2	CTSL1 confirm
Oc1ccc(/C=N/NC(=S)N/N=C/c2ccc(O)cc2)cc1	34	–	–	–	–	–	–	19
COc1ccc(N(C(=O)c2ccco2)C(C(=O)NC2CCCCC2)c2ccccc2)cc1 (centres undefined)	–	–	–	–	·	–	·	·
Cc1ccc(C(=O)NC(=S)NNS(=O)(=O)c2ccc(C)cc2)cc1	40	–	–	–	–	–	–	–
O=C(Nc1ccc(Br)cc1)Nn1cnnc1	73.3	–	–	–	–	–	56.3	–
CCS(=O)(=O)C1=NSC2=NC(=O)/C(=C\c3ccc(OS(=O)(=O)c4ccccc4)c(OC)c3)C(=N)N21	–	–	–	–	?	–	·	·
NNc1ccc2nncn2n1	40	–	–	–	·	–	39	–
